In PubChem BioAssay (EPA / NIEHS):
The source made the active and inactive calls. How the source made its calls: active means hit-call score of the fitted dose curve at least 0.9, where 1 is the maximum; inactive means score below 0.9.

Assay: CCTE_Shafer_MEA_acute_burst_percentage_std: CCTE's Neural Acute Assay for Standard Deviation of Burst Percentage, Shafer Lab (AID 2284018);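 further: fitted in the negative direction so actives lower burst percentage SD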
Procedure: CCTE_Shafer_MEA_acute assay is conducted using Axion Biosystems 48 well microelectrode array (MEA) plates and Maestro recording system. Each well of the MEA plate contains a grid of 16 microelectrodes embedded in the culture surface. Electrically active cells, such as neurons, can be cultured over the electrodes, and electrical activity in these cells can be recorded extracellularly. The spontaneous firing of neurons is captured from each electrode on a microsecond timescale providing both temporally and spatially precise data. […] The CCTE_Shafer_MEA_acute assay uses primary cultures of rat cortical neurons. As these cultures mature over time, neural networks develop functional activity and form cohesive networks in which electrical activity can be highly coordinated. Baseline 40-minute recordings are made on days post-plating 13 or 15, followed by a secondary 40-minute recording after chemical exposure.CCTE_Shafer_MEA_acute_burst_percentage_std is a component of the CCTE_Shafer_MEA_acute assay. It measures the percentage of spikes (action potential firing) in a single-electrode burst (temporally-clustered groups of spikes) as the number of spikes in bursts divided by the total number of spikes during a recording in a microelectrode array (MEA) using Axion Biosystems Maestro 768 channel amplifier with the AxIS adaptive spike detector. The standard deviation of the burst percentages across electrodes is calculated to report a well-level value. The recordings before and after chemical treatment are used to calculate a percent change in the standard deviation of the burst percentage in each well.Data from the assay component CCTE_Shafer_MEA_acute_burst_percentage_std was analyzed into 1 assay endpoint. This assay endpoint, CCTE_Shafer_MEA_acute_burst_percentage_std, was analyzed in the negative analysis fitting direction relative to DMSO as the negative control and baseline of activity. Using a type of functional reporter, gain or loss-of-signal activity can be used to understand electrical activity.
Spontaneous activity in the cortical cultures was recorded using an Axion Biosystems Maestro 768 channel amplifier and Axion Integrated Studios (AxIS) v1.8 (or later) software. The amplifier recorded from all channels simultaneously (gain = 1200 x; sampling rate = 12.5 kHz/channel): raw signals were filtered with a Butterworth band-pass filter (300-5000 Hz), which filters out slower local field potentials leaving only fast potentials, i.e., "spikes", arising from extracellular currents associated with action potentials (Pine 2006; Wheeler and Nam 2011). On-line spike detection of filtered signals was conducted with the AxIS adaptive spike detector, using a threshold of 8x the root mean squared (rms) noise on each channel. Any electrodes with rms noise levels greater than 5 uV were grounded (e.g., no data were recorded). Once grounded, an electrode was grounded for the duration of the experiment. All recordings were conducted at 37 C. Wells were deemed usable if on the day of the exposure >/= 10 electrodes were active (defined as >/= 5 spikes/min). On DIV 13 or 15, a minimum of three wells from one cortical culture preparation were treated with each compound (0.03-40 uM). Prior to recording baseline activity, each mwMEA plate was placed in the Maestro at 37 C and allowed to sit for 20 min while firing rates stabilized. Baseline activity (40 min) was recorded before the addition of each compound. An additional 40 min of spontaneous activity was recorded in the presence of each compound. Changes in network parameters relative to baseline were assessed following compound treatment.
With `Nc1nc(N)c2nc(CNc3ccc(C(=O)N[C@@H](CCC(=O)O)C(=O)O)cc3)cnc2n1` the outcome was “inactive”.
With `CC(=O)C(C)=CC1C(C)=CCCC1(C)C` (configuration not stated) the outcome was “inactive”.
For `C=CCc1ccc(O)c(OC)c1`, the outcome was “inactive”.
For `NCC1(Cc2noc(=O)[nH]2)CCCCC1`, the outcome was “inactive”.
With `CN[C@H]1CC[C@@H](c2ccc(Cl)c(Cl)c2)c2ccc(S(N)(=O)=O)cc21` the outcome was “inactive”.
With `COc1ccc2c(c1)c(CC(=O)O)c(C)n2C(=O)c1ccc(Cl)cc1` the outcome was “inactive”.
For `FC(F)(F)C(F)(F)C(F)(F)C(F)(F)C(F)(F)C(F)(F)CCI`, the outcome was “inactive”.
In the case of `Cc1ccc2ncccc2c1`, the outcome is reported as “inactive”.
With `C[Si]1(C)O[Si](C)(C)O[Si](C)(C)O[Si](C)(C)O1` the outcome was “inactive”.
With `CC(C)(C)c1cc(O)c(C(C)(C)C)cc1O` the outcome was “inactive”.
With `Nc1ccc2c(c1)C(=O)c1ccccc1C2=O` the outcome was “inactive”.
In the case of `CCOC(=O)C(C)(C)Oc1ccc(Cl)cc1`, the outcome is reported as “inactive”.
For `CCCc1cc(=O)[nH]c(=S)[nH]1`, the outcome was “inactive”.
In the case of `Clc1cc(Cl)c(Cl)cc1Cl`, the outcome is reported as “inactive”.
In the case of `O=C(O)CCCCC(=O)O`, the outcome is reported as “inactive”.
For `c1cc(-c2ccncc2)ccn1`, the outcome was “inactive”.
In the case of `CNCc1cc(F)ccc1Oc1ccc(Cl)c(Cl)c1`, the outcome is reported as “inactive”.
In the case of `C=CCOC(=O)c1ccccc1C(=O)OCC=C`, the AC50 is reported as 20 µM (active).
With `Cc1ccc(C)c(O)c1C` the AC50 was 29.3 µM (active).
For `CCCCCCCCCCCCCCCCCC(=O)O`, the outcome was “inactive”.
For `Cc1ccc(C(C)C)c(O)c1`, the outcome was “inactive”.
In the case of `Nc1ccccc1N`, the outcome is reported as “inactive”.
With `CN1CCCC1=O` the outcome was “inactive”.
In the case of `NS(=O)(=O)c1cc2c(cc1Cl)NCNS2(=O)=O`, the outcome is reported as “inactive”.
In the case of `CC(=O)Oc1ccccc1C(=O)O`, the outcome is reported as “inactive”.
In the case of `CCCCCCCCCCO`, the outcome is reported as “inactive”.
For `COc1ccc(S(=O)(=O)N2C(=O)[C@@](c3ccccc3OC)(N3C[C@H](O)C[C@H]3C(=O)N(C)C)c3cc(Cl)ccc32)c(OC)c1`, the outcome was “inactive”.
